From PubChem BioAssay (NCI)
Compounds without any hit were thinned out: in the full panel of roughly 83,000, 20% have a hit.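 Each cell line was grown in a 96-well plate and treated with one concentration of compound for 48 hours. Values below 10 were considered active.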 Values without a mark were called inactive. Active and inactive are the calls of the source.

Legend:
Assay in all cases: NCI-60 one-dose screen, 48 h (100 = growth as untreated, 0 = no growth, -100 = all killed)
Conditions in all cases: 10 µM unless noted
HCT-15 colon = system: HCT-15 colon
HT29 colon = system: HT29 colon
SNB-75 CNS = system: SNB-75 CNS
SNB-19 CNS = system: SNB-19 CNS
U251 CNS = system: U251 CNS
PC-3 prostate = system: PC-3 prostate
SK-MEL-5 melanoma = system: SK-MEL-5 melanoma
UACC-62 melanoma = system: UACC-62 melanoma
LOX IMVI melanoma = system: LOX IMVI melanoma
SK-MEL-28 melanoma = system: SK-MEL-28 melanoma

SMILES | growth (HCT-15 colon) | growth (HT29 colon) | growth (SNB-75 CNS) | growth (SNB-19 CNS) | growth (U251 CNS) | growth (PC-3 prostate) | growth (SK-MEL-5 melanoma) | growth (UACC-62 melanoma) | growth (LOX IMVI melanoma) | growth (SK-MEL-28 melanoma)
COc1ccc(-n2nnnc2-c2cn[nH]c2C(F)(F)F)cc1 | 110% | 93.1% | 102% | 101% | 94.8% | 105% | 94.4% | 83.6% | 95.6% | 96.2%
COc1ccc(C2C3(C#N)C(N)=NC(=C(C#N)C#N)C23C#N)cc1OC (stereo not given) | 114% | 116% | 107% | 106% | 103% | 111% | 105% | 99.8% | 98.7% | 115%
CCC(CCCN1C(=O)c2ccccc2C1=O)Nc1cc(OC)cc2c(C)ccnc12 (stereo not given) | 91.5% | 100% | 92.2% | 102% | 90.7% | 89.1% | 85.3% | 69.5% | 95.8% | 101%
Cc1ncc(C(=O)Nc2ccc(CN3CCN(C)CC3)c(C(F)(F)F)c2)cc1C#Cc1c(N)ncc2ccccc12 | -90.8% (active) | -89% (active) | -90.6% (active) | -100% (active) | -99.6% (active) | -76.7% (active) | -99.6% (active) | -82.3% (active) | -89.9% (active) | -96.5% (active)
C/C(=N\Nc1cccc(Cl)n1)c1ccccn1 | 23.5% | 26.2% | 36.6% | 23.1% | 14.5% | 29.3% | -51.6% (active) | -24.1% (active) | 0.322% (active) | 14.2%
O=c1c2c(c3ccccc3n1-c1ccccc1)NC(=S)NC2c1ccc(Cl)cc1 (stereo not given) | 28.6% | 41.5% | 41% | 39.7% | 32.4% | -4.33% (active) | 1.08% (active) | 22.4% | 8.65% (active) | 48.2%
CCOc1ccc2nc3ccc(Cl)cc3nc2c1 | 97.1% | 90.5% | 108% | 97.7% | 96.4% | 99.9% | 67.1% | 79.4% | 101% | 113%
C=CCC(CCC(CC=C)C(=O)OCC)C(=O)OCC (stereo not given) | 105% | 102% | 77.8% | 96.2% | 102% | 97.9% | 108% | 101% | 92.1% | 91.1%
CCN(CC)C(=O)C1(C)CCCC2(C)c3cc(OC(C)=O)ccc3CCC12 (stereo not given) | 87% | 82.9% | 80.9% | 96.5% | 81.5% | 76.2% | 67.6% | 73.1% | 101% | 88.5%
CC(C)OC(=O)Nn1cnc2ccccc21 | 120% | 111% | 128% | 111% | 106% | 101% | 108% | 107% | 114% | 128%
CCCCCCCCC/C(=N\NC(=O)c1ccncc1)c1ccc(O)c(O)c1O | 34.9% | 29% | 37.1% | 33.8% | 12.1% | 47% | -18.8% (active) | -5.54% (active) | 22.9% | 43.7%
c1ccc(Nc2ncc3c(n2)-c2cccn2CC3)cc1 | 32.9% | 114% | 83.3% | 103% | 93.7% | 81.3% | 67% | 80.1% | 92.4% | 107%
COc1cc(NC(C)CCCN)c2nccc(C)c2c1OC (stereo not given) | 84.4% | 57.9% | 103% | 97.6% | 64.5% | 72.3% | 86.8% | 97.2% | 58.5% | 117%
CCCNC(=O)Oc1ccc(/C(=C(/C)Cc2ccc(OC)cc2)c2ccc(OCCN3CCCC3)cc2)cc1 | 16.9% | 0.741% (active) | 48.2% | 78.6% | 48.6% | 56.4% | 11.7% | 52.5% | 48.4% | 55.8%
CC(O)CN(CCO)CCN(CCO)CC(C)O (stereo not given) | 101% | 100% | 98.7% | 105% | 106% | 106% | 106% | 101% | 98% | 106%
COC(=O)c1ccc2[nH]c(O)c(C(=Nc3ccc(N(C)C(=O)CN4CCN(C)CC4)cc3)c3ccc(C)cc3)c2c1 | -38.5% (active) | -23.3% (active) | -26.8% (active) | -10.6% (active) | -77.2% (active) | -16% (active) | -73.1% (active) | -19% (active) | 4.3% (active) | -8.16% (active)
COc1ccc(/C=C(/C(=O)N2CCN(c3ccc(C)cc3)CC2)c2cc(OC)c(OC)c(OC)c2)cc1N | 11.8% | 3.34% (active) | 9.7% (active) | 33.6% | 22% | 9.56% (active) | -30.7% (active) | 40% | 22.2% | 54.3%
O=C(/C=C/c1ccc(Cl)cc1)c1ccc(Cl)cc1 | 94.3% | 70.2% | 99% | 102% | 93.8% | 96.8% | 97.3% | 90.4% | 66.5% | 99.9%
O=C(NCCNCCO)c1cc([N+](=O)[O-])cc([N+](=O)[O-])c1O | 106% | 104% | 102% | 102% | 99.3% | 99.7% | 103% | 101% | 99.1% | 106%
CC(=N\N=C(N)N)/C(=N/N=C(N)N)c1ccccc1 | 103% | 42.7% | 88.4% | 68% | 80.7% | 75.2% | 102% | 103% | 95.6% | 110%
COc1cccc(Cn2cc3c(c2)-c2oncc2CC3)c1 | 18.7% | 9.25% (active) | 25.2% | 39.4% | 31.7% | 27.4% | 6.37% (active) | 46.2% | 34.7% | 51.9%
CC#Cc1nc(Nc2cc(C)[nH]n2)c2ccccc2n1 | -0.521% [100 µM] (active) | 2.45% [100 µM] (active) | -14.3% [100 µM] (active) | 43% [100 µM] | -25.5% [100 µM] (active) | -28.8% [100 µM] (active) | -71.9% [100 µM] (active) | -84.1% [100 µM] (active) | -58.5% [100 µM] (active) | 40.5% [100 µM]
CCOC(=O)C1C(=O)C(=O)N(C(C)C)C1C(=O)OCC (stereo not given) | 94.1% | 98.2% | 85.9% | 97.3% | 107% | 97.8% | 103% | 96.4% | 102% | 108%
CC(CCN1CCN(CCC(C)CC(C)(C)C)C1CC(C)CC(C)(C)C)CC(C)(C)C (stereo not given) | 87.5% | 39.4% | 80.7% | 102% | 91.6% | 56.7% | 108% | 103% | 81.8% | 105%
COc1cc(N2C(=O)C=CC2=O)ccc1N1C(=O)C=CC1=O | 109% | 102% | 90.2% | 107% | 97.5% | 94.8% | 104% | 106% | 99.1% | 103%
COc1ccc(-c2cn3ccnc3c(-c3ccc4ncn(C5CCCCC5)c4c3)n2)cc1 | 21.2% | 7.49% (active) | -26.3% (active) | 31.6% | 19.1% | 4.78% (active) | 7.7% (active) | 34.8% | 30.4% | 52.3%
COC1NC(Cl)=C(C#N)C(C#N)(C#N)C1(C)C (stereo not given) | 121% | 108% | 105% | 115% | 105% | 122% | 111% | 98.9% | 98.7% | 124%
